According to PubChem BioAssay (NCATS):
Records with an inconclusive call do not appear. Calls of active or inactive are those of the source. Unless noted, calls follow the shape of the dose curve; as a rule, active = well fitted inhibition curve with a large enough effect; inconclusive = small, poorly fitted or top-dose-only effect; inactive = flat fitted curve, though single readings scatter.

Assays:
[1] = qHTS drug screen for cell cycle checkpoint inhibitors in PARPi-resistant BRCA-mutant ovarian cancer cell lines. (AID 1963452; calls by dose curve); details: PEO1/OlaR viability, CellTiter-Glo luminescence, 96 h, stronger effect = lower value
Procedure, shortened: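 PEO1, PEO4 and PEO1/OlaR ovarian cancer cells, 600 per well, exposed 96 h at 37C to a dilution series. Viability read by CellTiter-Glo luminescence, normalized to DMSO and empty wells; activity summarized as Z-AUC.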

[2] = qHTS profiling for inhibitors of Plasmodium falciparum proliferation (AID 504749);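 also: 0% = DMSO vehicle and full inhibition = artemisinin control; nearly all actives have a fitted effect of over 60% in size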; details: P. falciparum in erythrocytes, SYBR Green DNA, 72 h
Procedure, shortened: (§1)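 Readout was DNA-dye fluorescence from lysed cultures, ex 485/em 535 nm. Parasitized red cells had grown 72 h with compound; data scaled between 0.29 uM artemisinin and DMSO wells and corrected using vehicle-only plates.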

3D7 = experiment: as above; details: P. falciparum in erythrocytes, SYBR Green DNA, 72 h; series mostly up to 28.7 µM
Procedure, shortened: as §1

7G8 = experiment: as above; details: P. falciparum in erythrocytes, SYBR Green DNA, 72 h; series mostly up to 28.7 µM
Procedure, shortened: as §1

AA1029 = experiment: as above; details: P. falciparum in erythrocytes, SYBR Green DNA, 72 h; series mostly up to 28.7 µM
Procedure, shortened: as §1

AS120 = experiment: as above; details: P. falciparum in erythrocytes, SYBR Green DNA, 72 h; series mostly up to 28.7 µM
Procedure, shortened: as §1

ATS189 = experiment: as above; details: P. falciparum in erythrocytes, SYBR Green DNA, 72 h; series mostly up to 28.7 µM
Procedure, shortened: as §1

ATS95 = experiment: as above; details: P. falciparum in erythrocytes, SYBR Green DNA, 72 h; series mostly up to 28.7 µM
Procedure, shortened: as §1

C2A = experiment: as above; details: P. falciparum in erythrocytes, SYBR Green DNA, 72 h; series mostly up to 28.7 µM
Procedure, shortened: as §1

CP185 = experiment: as above; details: P. falciparum in erythrocytes, SYBR Green DNA, 72 h; series mostly up to 28.7 µM
Procedure, shortened: as §1

CP191 = experiment: as above; details: P. falciparum in erythrocytes, SYBR Green DNA, 72 h; series mostly up to 28.7 µM
Procedure, shortened: as §1

CP192 = experiment: as above; details: P. falciparum in erythrocytes, SYBR Green DNA, 72 h; series mostly up to 28.7 µM
Procedure, shortened: as §1

CP194 = experiment: as above; details: P. falciparum in erythrocytes, SYBR Green DNA, 72 h; series mostly up to 28.7 µM
Procedure, shortened: as §1

CP201 = experiment: as above; details: P. falciparum in erythrocytes, SYBR Green DNA, 72 h; series mostly up to 28.7 µM
Procedure, shortened: as §1

CP203 = experiment: as above; details: P. falciparum in erythrocytes, SYBR Green DNA, 72 h; series mostly up to 28.7 µM
Procedure, shortened: as §1

CP211 = experiment: as above; details: P. falciparum in erythrocytes, SYBR Green DNA, 72 h; series mostly up to 28.7 µM
Procedure, shortened: as §1

CP215 = experiment: as above; details: P. falciparum in erythrocytes, SYBR Green DNA, 72 h; series mostly up to 28.7 µM
Procedure, shortened: as §1

CP217 = experiment: as above; details: P. falciparum in erythrocytes, SYBR Green DNA, 72 h; series mostly up to 28.7 µM
Procedure, shortened: as §1

CP237 = experiment: as above; details: P. falciparum in erythrocytes, SYBR Green DNA, 72 h; series mostly up to 28.7 µM
Procedure, shortened: as §1

CP238 = experiment: as above; details: P. falciparum in erythrocytes, SYBR Green DNA, 72 h; series mostly up to 28.7 µM
Procedure, shortened: as §1

[3] = measured here: PEO1 parental Z-AUC
[4] = at 28.7 µM (top of the series), parasite line A
[5] = at 28.7 µM (top of the series), parasite line B

Cc1ccsc1C(=CCCN1CCC[C@@H](C(=O)O)C1)c1sccc1C
0.901: Z-AUC ([1]; measured here: PEO4 Z-AUC)
inactive: Z-AUC [1] -0.0792 | activity, negative = inhibition [2, 4] 0.673% | activity, negative = inhibition [2, 5] 3.18% | Potency (3D7) | Potency (7G8) | Potency (AA1029) | Potency (AS120) | Potency (ATS189) | Potency (ATS95) | Potency (C2A) | Potency (CP185) | outcome (CP191) | outcome (CP192) | outcome (CP194) | outcome (CP201) | Potency (CP203) | outcome (CP211) | Potency (CP215) | outcome (CP217) | Potency (CP237) | Potency (CP238)
0.789: Z-AUC [1, 3]

OCCN1C[C@H](O)[C@@H](O)[C@H](O)[C@H]1CO
1.11: Z-AUC ([1]; measured here: PEO4 Z-AUC)
0.927: Z-AUC [1, 3]
inactive: Z-AUC [1] 0.928

CC(C)C[C@@H](N)C(=O)O
inactive: activity, negative = inhibition [2, 4] 7.68% | activity, negative = inhibition [2, 5] 22.5% | Potency (3D7) | Potency (7G8) | Potency (AA1029) | Potency (AS120) | Potency (ATS189) | Potency (ATS95) | Potency (C2A) | Potency (CP185) | outcome (CP191) | outcome (CP192) | outcome (CP194) | outcome (CP201) | Potency (CP203) | outcome (CP211) | Potency (CP215) | outcome (CP217) | Potency (CP237) | Potency (CP238)

COC(=O)c1cccnc1
inactive: activity, negative = inhibition [2, 4] 7.8% | activity, negative = inhibition [2, 5] 16.6% | Potency (3D7) | Potency (7G8) | Potency (AA1029) | Potency (AS120) | Potency (ATS189) | Potency (ATS95) | Potency (C2A) | Potency (CP185) | outcome (CP191) | outcome (CP192) | outcome (CP194) | outcome (CP201) | Potency (CP203) | outcome (CP211) | Potency (CP215) | outcome (CP217) | Potency (CP237) | Potency (CP238)

CN1C(C)(C)CCCC1(C)C
inactive: activity, negative = inhibition [2, 4] 8.89% | activity, negative = inhibition [2, 5] 5.87% | Potency (3D7) | Potency (7G8) | Potency (AA1029) | Potency (AS120) | Potency (ATS189) | Potency (ATS95) | Potency (C2A) | Potency (CP185) | outcome (CP191) | outcome (CP192) | outcome (CP194) | outcome (CP201) | Potency (CP203) | outcome (CP211) | Potency (CP215) | outcome (CP217) | Potency (CP237) | Potency (CP238)

COc1ccc(-c2cc(=O)c3c(O)cc(O[C@@H]4O[C@H](CO[C@@H]5O[C@@H](C)[C@H](O)[C@@H](O)[C@H]5O)[C@@H](O)[C@H](O)[C@H]4O)cc3o2)cc1O
1.52: Z-AUC [1, 3]
inactive: Z-AUC [1] 1.88
0.98: Z-AUC ([1]; measured here: PEO4 Z-AUC)

CN(C(=O)c1c(O)c2ccccc2n(C)c1=O)c1ccccc1
0.533: Z-AUC [1, 3]
inactive: Z-AUC [1] 0.957 | activity, negative = inhibition [2, 4] 16.3% | activity, negative = inhibition [2, 5] 2.94% | Potency (3D7) | Potency (AA1029) | Potency (AS120) | Potency (ATS189) | Potency (ATS95) | Potency (C2A) | Potency (CP185) | outcome (CP191) | outcome (CP192) | outcome (CP194) | outcome (CP201) | Potency (CP203) | outcome (CP211) | Potency (CP215) | outcome (CP217) | Potency (CP237) | Potency (CP238)
0.496: Z-AUC ([1]; measured here: PEO4 Z-AUC)

O=C(CN1CCNCC1)NC1CCCCC1
inactive: activity, negative = inhibition [2, 4] 3.68% | activity, negative = inhibition [2, 5] 4.23% | Potency (3D7) | Potency (7G8) | Potency (AA1029) | Potency (AS120) | Potency (ATS189) | Potency (ATS95) | Potency (C2A) | Potency (CP185) | outcome (CP191) | outcome (CP192) | outcome (CP194) | outcome (CP201) | Potency (CP203) | outcome (CP211) | Potency (CP215) | outcome (CP217) | Potency (CP237) | Potency (CP238)

O=C(/C=C/c1ccccc1)OCc1ccccc1
inactive: activity, negative = inhibition [2, 4] 4.66% | activity, negative = inhibition [2, 5] -29.4% | Potency (3D7) | Potency (7G8) | Potency (AA1029) | Potency (AS120) | Potency (ATS189) | Potency (ATS95) | Potency (C2A) | Potency (CP185) | outcome (CP191) | outcome (CP192) | outcome (CP194) | outcome (CP201) | Potency (CP203) | outcome (CP211) | Potency (CP215) | outcome (CP217) | Potency (CP237) | Potency (CP238)

CCOC(=O)[C@H](CCc1ccccc1)N[C@@H](C)C(=O)N1CCC[C@H]1C(=O)O
0.764: Z-AUC [1, 3]
inactive: Z-AUC [1] 0.643 | activity, negative = inhibition [2, 4] 7.69% | Potency (3D7) | Potency (7G8) | Potency (AS120) | Potency (ATS189) | Potency (ATS95) | Potency (C2A) | Potency (CP185) | outcome (CP191) | outcome (CP192) | outcome (CP194) | outcome (CP201) | Potency (CP203) | outcome (CP211) | outcome (CP217) | Potency (CP237) | Potency (CP238)
0.867: Z-AUC ([1]; measured here: PEO4 Z-AUC)

CN1CCN(C(=O)C2CCCCC2)CC1
inactive: activity, negative = inhibition [2, 4] 0.439% | activity, negative = inhibition [2, 5] -13.4% | Potency (3D7) | Potency (7G8) | Potency (AA1029) | Potency (AS120) | Potency (ATS189) | Potency (ATS95) | Potency (C2A) | Potency (CP185) | outcome (CP191) | outcome (CP192) | outcome (CP194) | outcome (CP201) | Potency (CP203) | outcome (CP211) | Potency (CP215) | outcome (CP217) | Potency (CP237) | Potency (CP238)

CC(C(=O)O)c1ccc2c(c1)Cc1cccnc1O2 (configuration not stated)
inactive: activity, negative = inhibition [2, 4] 5.68% | activity, negative = inhibition [2, 5] -1.86% | Potency (3D7) | Potency (7G8) | Potency (AA1029) | Potency (AS120) | Potency (ATS189) | Potency (ATS95) | Potency (C2A) | Potency (CP185) | outcome (CP191) | outcome (CP192) | outcome (CP194) | outcome (CP201) | Potency (CP203) | outcome (CP211) | Potency (CP215) | outcome (CP217) | Potency (CP237) | Potency (CP238)

O=c1[nH]c(=O)n([C@H]2C[C@H](O)[C@@H](CO)O2)cc1I
inactive: Z-AUC [1] 1.59
0.705: Z-AUC [1, 3]
0.916: Z-AUC ([1]; measured here: PEO4 Z-AUC)

CCCOC(=O)c1ccc(N)cc1
inactive: activity, negative = inhibition [2, 4] -0.392% | activity, negative = inhibition [2, 5] 6.95% | Potency (3D7) | Potency (7G8) | Potency (AA1029) | Potency (AS120) | Potency (ATS189) | Potency (ATS95) | Potency (C2A) | Potency (CP185) | outcome (CP191) | outcome (CP192) | outcome (CP194) | outcome (CP201) | Potency (CP203) | outcome (CP211) | Potency (CP215) | outcome (CP217) | Potency (CP237) | Potency (CP238)

C[C@@H]1CCC[C@H](C)N1
inactive: activity, negative = inhibition ([2]; at 12.8 µM (top of the series), parasite line A) 13.8% | activity, negative = inhibition ([2]; at 12.8 µM (top of the series), parasite line B) -5.49% | Potency (3D7) | Potency (7G8) | Potency (AA1029) | Potency (AS120) | Potency (ATS189) | Potency (ATS95) | Potency (C2A) | Potency (CP185) | outcome (CP191) | outcome (CP192) | outcome (CP194) | outcome (CP201) | Potency (CP203) | outcome (CP211) | Potency (CP215) | outcome (CP217) | Potency (CP237) | Potency (CP238)

O=C(O)/C=C/c1ccc(Cn2ccnc2)cc1
inactive: Z-AUC [1] 1.62
2.28: Z-AUC ([1]; measured here: PEO4 Z-AUC)
1.73: Z-AUC [1, 3]
